Consider 27 compounds from PubChem BioAssay AID720690 (Broad Institute, 2013).

Entries with a potency or affinity are not part of this list. The source made the active and inactive calls.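 The calls were made as follows: active = every repeat run showing a signal drop whose fitted half-maximal concentration is at most twice the top tested concentration; inconclusive = repeat runs disagree, or flat partial drop, or poor fit; inactive = the rest.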

The nature of the experiment: general mammalian cell viability loss – activator set, cherry-pick, cytotoxicity control for miR-122 modulator project, dose response (AID 720690). The following applies: HEK293T viability, CellTiter-Glo luminescence, 48 h; series mostly up to 26 µM.
On to `CO[C@@H]1CN(C)C(=O)c2cc(NC(=O)NC(C)C)ccc2OC[C@H](C)N(Cc2cncnc2)C[C@H]1C`, for which the outcome was inactive. The entry for `COCC(=O)N1[C@H](CO)[C@H]2c3ccccc3N(C(=O)C3CC3)C[C@H]21` is “inactive”.

Regarding `Cc1nn(C)cc1NC(=O)C[C@@H]1CC[C@@H]2[C@@H](COc3ccc(NC(=O)Nc4cccc(Cl)c4)cc3C(=O)N2C)O1`, the call was inactive. Consider `CN1C(=O)c2cc(NC(=O)c3ccc4c(c3)OCO4)ccc2OC[C@@H]2O[C@@H](CC(=O)O)CC[C@@H]21`, for which the result was inactive.

Turning to `C/C=C/c1ccc([C@@H]2[C@@H](CO)N(C(C)=O)[C@@H]2CN(C)C(=O)c2ccccn2)cc1`, the compound was called inactive. Regarding `COC(=O)C[C@H]1CC[C@H]2[C@@H](COc3ccc(NC(=O)Nc4c(C)noc4C)cc3C(=O)N2C)O1`, the result was inactive. To `CC(C)C(=O)Nc1ccc2c(c1)C(=O)N(C)[C@@H]1CC[C@@H](CC(=O)NCCc3ccccc3)O[C@H]1CO2` belongs “inactive”; to `C[C@@H]1CN([C@@H](C)CO)S(=O)(=O)c2ccc(C#CC3CC3)cc2O[C@@H]1CN(C)C(=O)c1cccc(F)c1`, “inactive”; to `C/C=C/c1ccc([C@@H]2[C@@H](CO)N[C@@H]2CN(CC(C)C)C(=O)c2ccccn2)cc1`, “inactive”.

For `CN(C)CCCNC(=O)C[C@@H]1CC[C@H]2[C@@H](COc3ccc(NC(=O)c4cccc(F)c4)cc3C(=O)N2C)O1`, the outcome was inactive. To `COC(=O)C[C@@H]1CC[C@H]2[C@@H](COc3ccc(NC(=O)c4ccc(F)c(F)c4)cc3C(=O)N2C)O1` belongs “inactive”; to `O=c1c2c3c(sc2nc2n1CCC2)CCCC3`, “inactive”. `C[C@H](CO)N1C[C@H](C)[C@@H](CN(C)CC2CCCCC2)OCCCC[C@H](C)Oc2ccc(NC(=O)Nc3cccc4ccccc34)cc2C1=O`: the compound was called inactive.

On to `CN1C(=O)c2cc(NC(=O)c3cc(F)cc(F)c3)ccc2OC[C@@H]2O[C@@H](CC(=O)O)CC[C@@H]21`, for which the compound was classed as inactive.

Consider `Cc1ccc(NCC(=O)c2ccccc2)cc1Cl`, for which the compound was classed as inactive. The entry for `COc1ccc(CNC(=O)C[C@H]2CC[C@H]3[C@H](COc4ccc(NC(=O)C(C)C)cc4C(=O)N3C)O2)cc1` is “inactive”.

Regarding `Cc1ccccc1-c1ccc2c(c1)O[C@@H](CN(C)C(=O)Nc1ccc(F)cc1)[C@@H](C)CN([C@@H](C)CO)S2(=O)=O`, the outcome was inactive.

Regarding `C[C@@H]1CN([C@H](C)CO)S(=O)(=O)c2ccc(C3=CCCC3)cc2O[C@@H]1CN(C)C(=O)Cc1ccncc1`, the compound was classed as inactive.

In the case of `CCCNC(=O)C[C@@H]1CC[C@@H]2[C@@H](COc3ccc(NC(=O)c4ccc(C(F)(F)F)cc4)cc3C(=O)N2C)O1`, the outcome was inactive. Turning to `CCCNC(=O)N1[C@H](CO)[C@H](c2ccc(-c3ccccc3)cc2)[C@@H]1CNC(C)=O`, the compound was classed as inactive.

Turning to `COc1cccc(C(=O)Nc2ccc3c(c2)C(=O)N(C)[C@@H]2CC[C@@H](CC(=O)N[C@H](C)c4ccccc4)O[C@@H]2CO3)c1`, the compound was classed as inactive.

With `CC(C)C(=O)Nc1ccc2c(c1)C(=O)N(C)[C@@H]1CC[C@H](CC(=O)NCC3CC3)O[C@H]1CO2`, the call was inactive.

For the compound `C=CCc1c(OC)ccc2ccc(=O)oc12`, the result was inactive. As to `Cn1c(NC(=O)c2ccco2)c(-c2ccccc2Cl)c(=O)c2ccccc21`, the result was inactive. `Nc1ccc(Oc2ccc(Br)cc2)cc1`: the call was inactive. In the case of `Cc1ccc(C(=O)n2nc(-c3ccccc3)nc2NCc2ccco2)cc1`, the compound was classed as inactive. Take `CCCc1ccc(S(=O)(=O)NCCc2ccncc2)cc1`: the outcome was inactive.
